Laboratory results: PubChem BioAssay AID1510 (The Scripps Research Institute Molecular Screening Center, 2009)
Screen size: about 220,000 compounds; about 570 (0.26%) were called active. Rule as the data show it: active = inhibition above about 29%; inactive = the rest. This excerpt belongs to a sample that is enriched for actives.

Target: Sphingosine 1-phosphate receptor 4 (Homo sapiens) (UniProt O95977)
Assay: blockers of human S1P4 receptor – cell-based, primary screen (AID 1510);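 also: 0% = wells stimulated with agonist and 100% = vehicle wells without agonist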
Conditions: S1P4-expressing cells, antagonist mode, reporter read-out; at 4.98 µM; stronger effect = higher value

Chain of Sphingosine 1-phosphate receptor 4 (Homo sapiens) (O95977 whole entry, looked up): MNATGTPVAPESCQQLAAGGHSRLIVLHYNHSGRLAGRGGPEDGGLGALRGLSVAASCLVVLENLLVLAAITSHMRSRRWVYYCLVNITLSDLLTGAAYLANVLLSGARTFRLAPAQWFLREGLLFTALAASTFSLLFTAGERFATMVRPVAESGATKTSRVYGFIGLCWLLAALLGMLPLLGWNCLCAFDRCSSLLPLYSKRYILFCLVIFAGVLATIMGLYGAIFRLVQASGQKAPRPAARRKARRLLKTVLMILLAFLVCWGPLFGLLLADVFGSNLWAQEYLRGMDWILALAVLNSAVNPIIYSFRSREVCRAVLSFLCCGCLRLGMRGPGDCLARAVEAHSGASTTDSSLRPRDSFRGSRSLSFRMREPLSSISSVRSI

| SMILES | inhibition |
| --- | --- |
| O=C(O)C1CC=CCC1C(=O)Nc1ccccc1C(=O)N1CCN(c2ccccc2)CC1 (stereo unspecified) | -6.52% (inactive) |
| CCOc1ccc(S(=O)(=O)Nc2ccncc2)c(C)c1C | 8.19% (inactive) |
| Cc1cc(C(=O)CSc2nc(N)cc(=O)[nH]2)c(C)n1-c1cccc(F)c1 | -13.7% (inactive) |
| O=C(Nc1nnc(SCc2ccccc2Cl)s1)c1cccc([N+](=O)[O-])c1 | -13.5% (inactive) |
| O=C(Nc1ccccc1Cl)c1ccc2nsnc2c1 | -7.15% (inactive) |
| O=C(NCc1ccc2c(c1)OCO2)c1ccc2c(c1)C(=O)N(CC1CCCO1)C2=O (stereo unspecified) | 4.48% (inactive) |
| Cc1c(NC(=O)c2coc(=O)c(Br)c2)c(=O)n(-c2ccccc2)n1C | -7.02% (inactive) |
| CCc1nnc(NS(=O)(=O)c2ccc(NC(=S)NC(=O)/C=C/c3cccs3)cc2)s1 | 9.53% (inactive) |
| C/C(=N\NC(=O)c1nc(C)cc(C)n1)c1ccccc1 | 4.33% (inactive) |
| O=C(Cc1cccs1)N(CC1CCCO1)C1(C(=O)NC2CCCCC2)CCCCC1 (stereo unspecified) | -13.5% (inactive) |
| CCc1nnc(NC(=O)CCN(c2ccc(C)cc2)S(=O)(=O)c2ccccc2)s1 | -0.25% (inactive) |
| CC(C)(C)C(=O)NCCCNc1ccc([N+](=O)[O-])cc1 | 4.36% (inactive) |
| O=C1N(c2ccccc2)C(=Nc2ccccc2)SC12CC2 | 1.83% (inactive) |
| COc1ccc(Nc2cc(Cl)ccc2C(=O)O)cn1 | 0.55% (inactive) |
| Cc1cccc(C(=O)Nc2ccccc2C(=O)NCc2cccnc2)c1 | -7.4% (inactive) |
| CCN(CCNC(=O)C1=C(C)C(=O)OC12CCC(C)CC2)c1ccccc1 (stereo unspecified) | 7.01% (inactive) |
| CCOc1ncccc1C(=O)N(C)CC(=O)Nc1ccc(F)cc1 | -7.65% (inactive) |
| COc1ccc(C(=O)NCc2nnc(SCCOc3ccccc3)n2C)cc1 | -1.19% (inactive) |

| SMILES | inhibition |
| --- | --- |
| C/C(=N/O)c1ccc(N2C(=O)C3C4C=CC(C3C2=O)C2C3C(=O)N(c5ccc(/C(C)=N/O)cc5)C(=O)C3C42)cc1 (stereo unspecified) | -4.36% (inactive) |
| CN(C)c1ccc(/C=C/C(=O)c2ccc(C(C)(C)C)cc2)cc1[N+](=O)[O-] | -10.1% (inactive) |
| Cn1c(CCC(=O)OCC(=O)NCc2ccccc2Cl)nc(=O)c2ccccc21 | -5.53% (inactive) |
| O=C(CN1CCCCC1)Nc1ccccc1Cl | -3.07% (inactive) |
| CS(=O)(=O)c1ccc(Cl)c(NC(=O)Nc2ccccc2)c1 | 17.2% (inactive) |
| O=C(NC(Nc1nc2ccc([N+](=O)[O-])cc2s1)(C(F)(F)F)C(F)(F)F)c1ccccc1 | 41.2% (active) |
| CCCCCC(O)c1cccc(OCc2ccc3ccccc3n2)c1 (stereo unspecified) | -14.6% (inactive) |
| CN1CCN(S(=O)(=O)c2cccc(C(=O)O)c2)CC1 | -2.81% (inactive) |
| CN(C)c1ccc(C(=S)N2CCN(C(=S)Nc3ccc(Cl)cc3)CC2)cc1 | -3.9% (inactive) |
| CCOc1ccc(NS(=O)(=O)c2ccc(C)c(C(N)=O)c2)cc1 | -13.9% (inactive) |
| COc1ccc(NC(=S)NCCNC(C)=O)cc1 | 4.01% (inactive) |
| O=C(CC1NCCNC1=O)Nc1cc(Cl)cc(Cl)c1 (stereo unspecified) | -3.46% (inactive) |
| O=C(Nc1ccc(F)cc1)N1CCN(c2ccc(F)cc2)CC1 | -44% (inactive) |
| O=C(COC(=O)c1cc([N+](=O)[O-])ccc1NCc1ccccc1)NC1CCCCC1 | -5.39% (inactive) |
| O=C(O)CCC(=O)Nc1nc2ccc([N+](=O)[O-])cc2s1 | -2.95% (inactive) |
| Cc1cc(C)n(-c2nnc(N3CCN(c4ccccc4)CC3)nn2)n1 | 9.76% (inactive) |
| O=C(Nc1nnc(CCN2CCCCC2)s1)c1cccc(Cl)c1 | 6.03% (inactive) |
| COc1cc2c(cc1O)[C@H](Cc1ccc(Oc3cc(C[C@@H]4NCCc5cc(OC)c(O)cc54)ccc3O)cc1)NCC2 | -13.1% (inactive) |
